Data: PubChem BioAssay (NCI)
This is part of a sample that, as a whole, favours compounds with a hit. Of some 83,000 tested, about 20% had one in any assay.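 A percent growth of 40 corresponds to 60% growth inhibition; 0 means no net growth; -100 means all cells died. Active threshold: below 10.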 Values without a mark were called inactive. Calls of active or inactive are those of the source.

Test system: SW-620 colon
Assay: NCI-60 one-dose screen, 48 h (100 = growth as untreated, 0 = no growth, -100 = all killed)
Settings: 10 µM unless noted

SMILES	growth
COc1ccc2nc3cc(Cl)ccc3c(N3CCN(c4ccnc(N5CCN(C)CC5)n4)CC3)c2c1	-55.1% (active)
Cc1cccc(NC(=O)c2sc3nc4c(cc3c2N)C(=O)CCC4)c1	26.6%
C=C1CCC2C3(C)COC(c4cccc(Cl)c4)OC3CCC2(C)C1/C=C/C1=CCOC1=O (stereo unspecified)	78.4%
COC(=O)[C@H](C(C)C)n1c(=O)c2cc(OC)c(OC)cc2c2cnc3[nH]ccc3c21	61.8%
O=C(/C=C/c1cc2ccccc2[nH]c1=O)/C=C/c1cc2ccccc2[nH]c1=O	-39.5% (active)
CC1=C(NCCN2CCCC2)C(=O)c2c(OCc3cccc(Cl)c3)cccc2C1=O	85.1%
Cn1c2ccccc2c2c3c(c4c5ccccc5[nH]c4c21)C(=O)N(N)C3=O	44.7%
C/C=C/C(N)=O	96.8%
CN1CCN(Cc2ccc(NC(=O)c3[nH]ncc3Nc3ncnc4c3CCC4)cc2)CC1	7.76% (active)
COc1cc(OC)c(/C=C/c2cc[n+](C)c3ccccc23)c(OC)c1	19.8%
Clc1cccc(Nc2nc(Nc3cnc4ccccc4c3)c3[nH]cnc3n2)c1	98.1%
Oc1ccccc1/C=N/Nc1ccc2ccccc2n1	34%
COc1ccc(/C=C2\N=C3Sc4cc(Cl)ccc4C(=O)N3C2=O)cc1	97.1%
Cc1cc(N/N=C/c2nc(-c3ccc(Cl)cc3)oc2C)c2cc(Cl)ccc2n1	-69.3% (active)
NS(=O)(=O)c1ccc(Nc2nc3n[nH]c(Nc4ccccc4)c3c(=O)[nH]2)cc1	104%
O=C(Nc1ccc(Nc2cc(Nc3ccccc3)ncn2)cc1)Nc1cc(C(F)(F)F)ccc1F	120%
Nc1cccc(-c2nc3sccn3c2-c2ccnc(NCCCNS(=O)(=O)c3ccc(C(F)(F)F)cc3)n2)c1	12.7%
O=C(Nc1ccc(F)cc1)Nc1ccc(CCO)cc1	108%
COc1ccc(CCN2CCCn3c2nc2ccccc2c3=O)cc1	27%

SMILES	growth
CCOC(=O)/C=C/C(=O)[C@H](CC(C)C)NC(=O)[C@H](Cc1ccccc1)NC(=O)OCc1ccccc1	13.8%
Cn1c2c(Cl)c(Cl)ccc2c2ccn3c(=O)c4ccccc4nc3c21	99.1%
C[C@@H]1CC[C@@H]2[C@@H]1[C@H](OC(=O)/C=C/c1ccccc1)[C@]1(C3CCCCC3)C[C@@H](OC(=O)CO)[C@@]2(C)O1	77.6%
CC#Cc1nc2ccccc2c(=O)[nH]1	40.8%
CCCCN(CC)CCCCCCCCCCN1CCCc2cc(OC)ccc21	22.7%
CC[C@H](Nc1nc(N)nc(C)c1C#N)c1nc2cccc(NCc3ccc(C(=O)NO)cc3)c2c(=O)n1-c1ccccc1	-16.4% (active)
OC(c1cccc(C(F)(F)F)c1)c1cnccc1NC1CCCCCC1 (stereo unspecified)	3.19% (active)
CC(=O)Nc1ccc2c(c1)c(NC(C)=O)nn2C(=O)Nc1ccc(Cc2ccccc2)cc1	102%
COc1cc(/C=N/N(C)C)ccc1O	90.7%
CCC(c1ccccc1)C(CC)c1ccc(O)c(O)c1 (stereo unspecified)	97.3%
COc1cc(C2CC(=O)c3c(C)nn(-c4nc5ccccc5[nH]4)c3C2)cc(OC)c1OC (stereo unspecified)	99.6%
COc1ccc(S(=O)(=O)NCCCNc2cc(-c3c(-c4cccc(OC)c4)nc4sccn34)ccn2)cc1	63.7%
COc1cccc(-c2cn3c(ccc4ccccc43)n2)c1	26.2%
COC(=S)SCN(CSC(=S)OC)c1ccc(Cl)cc1	99.1%
COc1nc2c(cc1S(=O)(=O)c1ccccc1)CCc1c-2cnn1-c1ccc(Cl)cc1	93.1%
O=c1ccc2cc3ccccc3cc2[nH]1	97.4%
COc1cnc2c(c1)C(=O)c1c-2n(CCCN2CCNCC2)c(=O)c2cc([N+](=O)[O-])ccc12	-70% (active)
CC1=N/C(=C\c2cccc(Br)c2)C(=O)O1	104%
O=C(Nc1nc(-c2ccccc2)cc(-c2ccc(Cl)cc2)n1)c1ccncc1	90.9%

Test system: MCF7 breast
Assay: as above
Settings: 10 µM unless noted

SMILES	growth
COc1ccc2nc3cc(Cl)ccc3c(N3CCN(c4ccnc(N5CCN(C)CC5)n4)CC3)c2c1	-55.8% (active)
Cc1cccc(NC(=O)c2sc3nc4c(cc3c2N)C(=O)CCC4)c1	22.6%
C=C1CCC2C3(C)COC(c4cccc(Cl)c4)OC3CCC2(C)C1/C=C/C1=CCOC1=O (stereo unspecified)	42%
COC(=O)[C@H](C(C)C)n1c(=O)c2cc(OC)c(OC)cc2c2cnc3[nH]ccc3c21	26.2%
O=C(/C=C/c1cc2ccccc2[nH]c1=O)/C=C/c1cc2ccccc2[nH]c1=O	-42.3% (active)
CC1=C(NCCN2CCCC2)C(=O)c2c(OCc3cccc(Cl)c3)cccc2C1=O	57.5%
Cn1c2ccccc2c2c3c(c4c5ccccc5[nH]c4c21)C(=O)N(N)C3=O	23.9%
C/C=C/C(N)=O	92.1%
CN1CCN(Cc2ccc(NC(=O)c3[nH]ncc3Nc3ncnc4c3CCC4)cc2)CC1	11.3%
COc1cc(OC)c(/C=C/c2cc[n+](C)c3ccccc23)c(OC)c1	5.4% (active)
Clc1cccc(Nc2nc(Nc3cnc4ccccc4c3)c3[nH]cnc3n2)c1	64.9%
Oc1ccccc1/C=N/Nc1ccc2ccccc2n1	-18% (active)
COc1ccc(/C=C2\N=C3Sc4cc(Cl)ccc4C(=O)N3C2=O)cc1	94.7%
Cc1cc(N/N=C/c2nc(-c3ccc(Cl)cc3)oc2C)c2cc(Cl)ccc2n1	-86.2% (active)
NS(=O)(=O)c1ccc(Nc2nc3n[nH]c(Nc4ccccc4)c3c(=O)[nH]2)cc1	98.5%
O=C(Nc1ccc(Nc2cc(Nc3ccccc3)ncn2)cc1)Nc1cc(C(F)(F)F)ccc1F	51.6%
Nc1cccc(-c2nc3sccn3c2-c2ccnc(NCCCNS(=O)(=O)c3ccc(C(F)(F)F)cc3)n2)c1	2.11% (active)
O=C(Nc1ccc(F)cc1)Nc1ccc(CCO)cc1	109%
COc1ccc(CCN2CCCn3c2nc2ccccc2c3=O)cc1	16.8%

SMILES	growth
CCOC(=O)/C=C/C(=O)[C@H](CC(C)C)NC(=O)[C@H](Cc1ccccc1)NC(=O)OCc1ccccc1	19.7%
Cn1c2c(Cl)c(Cl)ccc2c2ccn3c(=O)c4ccccc4nc3c21	96.2%
C[C@@H]1CC[C@@H]2[C@@H]1[C@H](OC(=O)/C=C/c1ccccc1)[C@]1(C3CCCCC3)C[C@@H](OC(=O)CO)[C@@]2(C)O1	38.3%
CC#Cc1nc2ccccc2c(=O)[nH]1	23.5%
CCCCN(CC)CCCCCCCCCCN1CCCc2cc(OC)ccc21	99%
CC[C@H](Nc1nc(N)nc(C)c1C#N)c1nc2cccc(NCc3ccc(C(=O)NO)cc3)c2c(=O)n1-c1ccccc1	5.7% (active)
OC(c1cccc(C(F)(F)F)c1)c1cnccc1NC1CCCCCC1 (stereo unspecified)	-6.03% (active)
CC(=O)Nc1ccc2c(c1)c(NC(C)=O)nn2C(=O)Nc1ccc(Cc2ccccc2)cc1	89.6%
COc1cc(/C=N/N(C)C)ccc1O	98.4%
CCC(c1ccccc1)C(CC)c1ccc(O)c(O)c1 (stereo unspecified)	98.7%
COc1cc(C2CC(=O)c3c(C)nn(-c4nc5ccccc5[nH]4)c3C2)cc(OC)c1OC (stereo unspecified)	76.4%
COc1ccc(S(=O)(=O)NCCCNc2cc(-c3c(-c4cccc(OC)c4)nc4sccn34)ccn2)cc1	34.5%
COc1cccc(-c2cn3c(ccc4ccccc43)n2)c1	17.4%
COC(=S)SCN(CSC(=S)OC)c1ccc(Cl)cc1	73.5%
COc1nc2c(cc1S(=O)(=O)c1ccccc1)CCc1c-2cnn1-c1ccc(Cl)cc1	95.2%
O=c1ccc2cc3ccccc3cc2[nH]1	96.6%
COc1cnc2c(c1)C(=O)c1c-2n(CCCN2CCNCC2)c(=O)c2cc([N+](=O)[O-])ccc12	-63.5% (active)
CC1=N/C(=C\c2cccc(Br)c2)C(=O)O1	102%
O=C(Nc1nc(-c2ccccc2)cc(-c2ccc(Cl)cc2)n1)c1ccncc1	84.6%
